Laboratory results taken from article PMC4336329 (PLoS ONE, 2015).
Among all 310,000 compounds or so, about 14,000 (4.5%) showed an effect of 50% or more. Effects have a minus sign here. The full list was thinned out, with strong results kept by preference.

target: human ether-à-go-go-related gene (hERG) potassium channel (human, UniProt Q12809); assay: primary screen, population patch clamp on CHO cells stably expressing hERG; higher = less effect of the substance
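Further: peak tail current of the secondary pulse compared with the same well before compound.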

human ether-à-go-go-related gene (hERG) potassium channel, sequence (Q12809 whole entry, looked up): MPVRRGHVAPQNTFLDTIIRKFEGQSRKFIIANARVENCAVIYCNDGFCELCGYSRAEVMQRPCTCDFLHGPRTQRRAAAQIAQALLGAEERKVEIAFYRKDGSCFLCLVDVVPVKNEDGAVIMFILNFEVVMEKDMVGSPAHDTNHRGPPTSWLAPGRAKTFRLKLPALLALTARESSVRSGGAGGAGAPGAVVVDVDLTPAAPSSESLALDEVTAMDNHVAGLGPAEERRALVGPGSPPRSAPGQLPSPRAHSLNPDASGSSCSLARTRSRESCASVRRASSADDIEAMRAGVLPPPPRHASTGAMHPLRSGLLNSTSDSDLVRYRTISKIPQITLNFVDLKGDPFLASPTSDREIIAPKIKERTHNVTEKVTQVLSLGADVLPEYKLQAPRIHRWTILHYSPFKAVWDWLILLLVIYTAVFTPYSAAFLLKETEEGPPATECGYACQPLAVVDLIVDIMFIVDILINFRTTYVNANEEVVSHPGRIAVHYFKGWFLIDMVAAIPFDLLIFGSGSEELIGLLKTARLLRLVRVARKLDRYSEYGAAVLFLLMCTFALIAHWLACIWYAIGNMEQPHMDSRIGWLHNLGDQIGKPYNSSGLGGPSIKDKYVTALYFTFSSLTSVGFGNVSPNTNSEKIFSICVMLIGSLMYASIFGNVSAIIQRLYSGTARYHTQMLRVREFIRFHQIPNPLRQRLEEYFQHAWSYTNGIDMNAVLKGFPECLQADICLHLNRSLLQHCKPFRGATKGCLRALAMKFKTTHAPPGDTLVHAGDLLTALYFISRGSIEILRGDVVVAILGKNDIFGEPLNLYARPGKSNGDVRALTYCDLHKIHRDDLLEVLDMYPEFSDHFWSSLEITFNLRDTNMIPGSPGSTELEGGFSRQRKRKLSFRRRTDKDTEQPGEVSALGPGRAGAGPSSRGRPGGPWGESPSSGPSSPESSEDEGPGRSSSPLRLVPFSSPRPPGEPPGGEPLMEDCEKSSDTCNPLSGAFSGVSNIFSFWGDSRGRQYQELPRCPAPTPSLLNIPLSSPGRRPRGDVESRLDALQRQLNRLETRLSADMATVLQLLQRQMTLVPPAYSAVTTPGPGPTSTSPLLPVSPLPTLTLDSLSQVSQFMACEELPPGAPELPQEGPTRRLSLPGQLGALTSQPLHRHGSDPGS

SMILES	hERG current change (%, negative = inhibition) at 10uM
Nc1nc(NCc2ccccc2)nc(NCc2ccccc2)c1[N+](=O)[O-]	16.2%
O=C(NCc1nc2ccccc2[nH]1)C1=C[C@@H](c2csc3ccccc23)C[C@@H](OCCCCO)O1	-29.6%
Cc1ccccc1C(=NCCCN(C)C)c1ccccc1C.Cl	-21.7%
CN(C)CCCN(C(=O)c1ccc(S(=O)(=O)N2CCCCCC2)cc1)c1nc2ccc(F)cc2s1.Cl	-73.1%
Cc1ccc(Nc2cccc(C(F)(F)F)c2)nn1	-0.351%
COC(=O)CCCC[C@@H]1SC[C@@H](NC(=O)OC)[C@@H]1NC(=O)OC	5.49%
O=C(NCC(=O)N1CCN(C(=O)c2ccco2)CC1)c1ccc(Cl)cc1	-34.1%
O=C(NCC(c1ccco1)N1CCc2ccccc21)c1ccc([N+](=O)[O-])cc1 (stereo not drawn)	-18.3%
COc1cc(C(Nc2ccc3c(c2)OCO3)C(=O)NC2CCCCC2)cc(OC)c1OC (stereo not drawn)	-61.7%
CCOC(=O)c1sc(NC(=O)CN2CCCC2)c(C(=O)OCC)c1C	-6.37%
CCN1CCN(CCNC(=O)c2cc(Cl)c(NC(=O)C3=C(C)OCCS3)cc2OC)CC1	-73.4%
O=C(Cn1cncn1)NCc1cccc(OC(F)F)c1	7.23%
CCc1ccc(CNCc2ccc(F)cc2)cc1	-21%
Cc1ccc(NS(=O)(=O)c2ccc(Cl)c(C(=O)Nc3ccccc3-c3nc4ccccc4[nH]3)c2)cc1C	17.2%
O=C(O)C1=C[C@@H](C2CCCCC2)C[C@@H](OCCCCO)O1	9.42%
CC1=CN2C(=NC(=O)CC2(C)C(=O)N(CC(=O)NC2CCCC2)Cc2ccccc2)C=C1 (stereo not drawn)	9.32%
COc1ccc(-c2c(C#Cc3ccsc3)c3ccccc3n2C)cc1	-6.31%
CCn1c(COc2ccc(C(C)C)cc2)nnc1SCC(=O)Nc1nccs1	-7.75%
CCCSc1cc(N2CCCC2)nc(-c2ccccc2)n1	15.5%
Cc1ccc(C(=O)NC(=S)NNS(=O)(=O)c2ccc(C)cc2)cc1	3.32%
COCCOC(=O)C(C#N)c1nc2ccccc2nc1N1CCN(Cc2ccccc2)CC1 (stereo not drawn)	-64.3%
COCC(C)N=C1NN=C(c2cccs2)C(CC(=O)O)S1 (stereo not drawn)	20%

SMILES	hERG current change (%, negative = inhibition) at 10uM
CCOc1ccc(NC(=O)c2ccccc2NC(=O)CN2CCN(C(C)=O)CC2)cc1	-3.2%
CCOC(=O)c1c(NC(=O)COc2ccccc2OCC)sc2c1CC(C)(C)NC2(C)C	13.3%
N#C/C(=C\C=C\c1ccccc1)C(=O)NCc1ccco1	-3.85%
CC1CCCCN1CCCNC(=O)c1nn(C)c2c1CS(=O)(=O)c1ccccc1-2 (stereo not drawn)	-8.49%
CC(Sc1nnc(C2CCCCC2)n1N)C(=O)NCc1ccc2c(c1)OCO2 (stereo not drawn)	3.2%
Clc1cccc(-c2sc(Nc3ccccc3)n[n+]2-c2ccccc2)c1Cl.[Cl-]	5.53%
Cc1oc(-c2ccc(-c3ccccc3)cc2)nc1CN(C)C1CCOC1 (stereo not drawn)	-55.8%
COCCN1CCN(Cc2cn(C)nc2-c2ccc(Oc3ccccc3)cc2)CC1	-65.2%
CC(C)(O)C#Cc1ccc(CN2CCCC(CNC(=O)c3ccco3)C2)cc1 (stereo not drawn)	-10.9%
Cc1nn(CC(O)Cn2c3c(c4ccccc42)CCN(C)C3=O)c(C)c1Br (stereo not drawn)	-17.5%
O=C(Nc1ccc(-n2cccn2)cc1)C1CCN(Cc2ccsc2)CC1	-81.1%
CCN(CC)S(=O)(=O)c1ccc(N2CCN(CCO)CC2)nc1	-3.97%
Cc1[nH]c2c(Cl)cccc2c(=O)c1CN1CCCC1	-10.6%
O=C(CC(C(=O)N1CCc2ccccc21)n1ccnc1)NCc1ccccc1 (stereo not drawn)	-26.5%
O=C(N/N=C/c1c(F)c(F)c(F)c(F)c1F)c1cc(-c2ccccc2)nc2ccccc12	6.92%
COc1ccc(CNC(=O)C2CCCN(Cc3nc(-c4cccc(C)c4)oc3C)C2)cc1 (stereo not drawn)	-63.8%
COc1ccc(-c2[nH]ncc2CN(CCO)Cc2cccs2)c(F)c1	4.65%
CC(C)N(CCNC(=O)C1CCCN(c2ncnc3c2nc2n3CCCCC2)C1)Cc1ccccc1 (stereo not drawn)	-37.3%
COc1cccc(NC(C)C(=O)N2CC(C)OC(C)C2)c1 (stereo not drawn)	-1.96%
Cc1ccc(-c2csc(N3CCN(CCCn4c(-c5ccncc5)nc5ccccc54)CC3)n2)cc1	-32.4%
COc1cccc(CN2CCN(C3CSCCSC3)CC2CCO)c1 (stereo not drawn)	-13%
CCOC(=O)c1cnc2c(OC)cccc2c1N1CCN(c2ccccc2OC)CC1	-45.4%

SMILES	hERG current change (%, negative = inhibition) at 10uM
O=C1CCN(Cc2nnnn2CC2CCCO2)c2ccccc2N1 (stereo not drawn)	2.18%
CC12CC3(C)CC(C)(C1)CC(C(=O)NC(=S)NC(C)(C)C)(C2)C3	13.3%
O=C(O)CC/C(=N\Nc1ccc([N+](=O)[O-])cc1S(=O)(=O)N1CCOCC1)c1cccs1	-9.21%
CC(NCC(O)c1ccc([N+](=O)[O-])cc1)C12CC3CC(CC(C3)C1)C2 (stereo not drawn)	-69.4%
CC(=O)Nc1cccc(C(=O)/C=C/c2ccc(F)cc2)c1	-31.1%
COc1ccc(C(c2nnnn2C2CCCCC2)N2CCN(c3ccccc3F)CC2)cc1 (stereo not drawn)	12.8%
CCOC(=O)C1(CC2CCCCO2)CCN(Cc2nc(-c3cccs3)oc2C)CC1 (stereo not drawn)	-67.6%
CCCCCCCCS(=O)C1CCS(=O)(=O)C1 (stereo not drawn)	4.04%
Cc1ccccc1CN1CCN(CC(=O)NCc2ccccc2)CC1	-22.8%
Cc1ccc(N(Cc2cc(=O)[nH]c3ccccc23)C(=O)c2ccco2)cc1	-34.4%
CCN1C(=O)CC(N2CCN(c3ccc(C(=O)c4ccncc4)cc3)CC2)C1=O (stereo not drawn)	-12.3%
O=C(NCCCN1CCOCC1)c1sc2cc(Cl)ccc2c1Cl	-69.6%
Cc1ccc(OCC(=O)N2CCCC(CO)(CCOc3ccccc3)C2)cc1 (stereo not drawn)	-30.4%
O=C(OCC(=O)N1CCN(C(=O)c2ccco2)CC1)c1cc(-c2ccc(F)cc2)nc2ccccc12	-59.4%
Cc1ccc(OCCOC(=O)c2cc(S(=O)(=O)N3CCCCC3)ccc2N2CCOCC2)cc1	-9.24%
COc1ccc(C(CNC(=O)COc2ccc(Br)cc2F)N2CCCC2)cc1 (stereo not drawn)	-78.6%
CCOC(=O)c1ccc(CNC(=O)CCC(=O)O)cc1	4.15%
CN1CCN(C(CNS(=O)(=O)c2ccc(F)cc2)c2cccnc2)CC1 (stereo not drawn)	-7.43%
CN(CC(=O)Nc1ccccc1Cl)C(=O)c1cc(C2CC2)nn1-c1ccccc1	-18.1%
CC1CCC(NC(=O)c2ccc3snnc3c2)CC1 (stereo not drawn)	21.3%
COc1ccc2c(c1)-c1c(ssc1=S)C(C)(C)N2S(=O)(=O)c1ccc(C)cc1	2.55%
CC(C)=CCCC(C)CN1CCC(N2CCC(C(=O)N3CCCC3)CC2)CC1 (stereo not drawn)	-74.8%

SMILES	hERG current change (%, negative = inhibition) at 10uM
Cc1ccc(Cn2c(=N)c(C(=O)NC3CCCCC3)cc3c(=O)n4ccccc4nc32)cc1	-65.7%
CCOc1ccccc1C(=O)N1CCC(n2nnc3cc(C)ccc32)CC1	-47.4%
CCOC(=O)c1c(NC(=S)Nc2ccccc2)sc2c1CCN(C)C2	-74.2%
O=C(CN1CCC(C(=O)c2cccc(Cl)c2)CC1)Nc1ccc(C(=O)O)cc1	16%
O=C(CSc1nncn1-c1cccnc1)Nc1ccccc1C(F)(F)F	4.9%
CN(Cc1nc2ccccc2n1C)S(C)(=O)=O	-5.28%
c1cnc2ccc(C(c3nnnn3C3CCCC3)N3CCSCC3)cc2c1 (stereo not drawn)	-3.72%
CC(Oc1ncnc2ccccc12)C(=O)Nc1cccc(S(=O)(=O)N2CCOCC2)c1 (stereo not drawn)	-11.3%
COC(=O)c1coc(-c2ccc(OC)cc2)c1C(=O)OC	13.8%
Cc1ccc(S(=O)(=O)N2CCOCC2)cc1C(=O)N(Cc1nnc(-c2ccccc2Cl)o1)C1CC1	-33.9%
COC(=O)C1=C(C)N(Cc2ccc(OC)c(OC)c2)C(=O)C1	10.7%
CCN1CCN(CCOc2ccccc2-c2ccccc2)CC1.O=C(O)C(=O)O	-32.9%
Cn1c(NC(=O)c2ccc(F)cc2)nc2ccccc21	21.5%
C=CCn1c(SCc2nc3ccccc3c(=O)[nH]2)nc2sc3c(c2c1=O)CCCC3	2.93%
COc1c(C)cc(C(=O)C2CCCN(C(=O)c3cc(C)nc(C)n3)C2)cc1C (stereo not drawn)	7.89%
COc1ccc(C(C)NCCC(c2ccc(OC(C)C)cc2)c2ccccc2OC)cc1 (stereo not drawn)	-64.2%
COc1cc(COCC(O)CN2CCN(Cc3ccccc3)CC2)cc(OC)c1OC.Cl (stereo not drawn)	-39.1%
CC1CCCN(C(=O)Cc2cn(Cc3cccc(Cl)c3)c3ccccc23)C1 (stereo not drawn)	-5.42%
CN1CCN(C(=S)c2ccc(Cl)cc2)CC1	3.39%
CN(CC(=O)Nc1ccc(C(N)=O)cc1)CC(=O)Nc1ccccc1Cl	-5.04%
O=C(COc1ccc(F)cc1)Nc1nnc(-c2ccncc2)s1	-6.52%
